{"source": "PubChem BioAssay (NCATS)", "note": "Results filed as inconclusive are left out. Calls of active or inactive are those of the source. Calls come from the whole dose curve; as a rule, active = well fitted curve in the direction sought with a large enough effect; inconclusive = small, poorly fitted or top-dose-only effect, or another doubt; inactive = no such curve, though single readings can be large; an effect the other way counts as inactive or inconclusive. % is set by controls: 0 for no effect and ±100 for the full control effect."}
{"target": "Metallo-beta-lactamase type 2 (Klebsiella pneumoniae) (UniProt C7C422)", "sequence (C7C422 whole entry, looked up)": "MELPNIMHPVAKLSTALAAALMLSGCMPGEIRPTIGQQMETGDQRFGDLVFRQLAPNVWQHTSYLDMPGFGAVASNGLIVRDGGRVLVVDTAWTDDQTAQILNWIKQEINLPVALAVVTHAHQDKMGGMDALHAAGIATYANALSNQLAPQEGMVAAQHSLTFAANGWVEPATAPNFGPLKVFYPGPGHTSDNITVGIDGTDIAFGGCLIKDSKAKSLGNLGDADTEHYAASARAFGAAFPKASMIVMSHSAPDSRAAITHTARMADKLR", "experiment": "qHTS to identify inhibitors of the New Delhi Metallo-beta-lactamase (NDM): assay validation screen against the NCATS LOPAC Collection (AID 1794843);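 note: nitrocefin turnover by NDM-1 measured as 485 nm absorbance at plateau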", "details": "NDM-1 enzyme, nitrocefin hydrolysis, absorbance 485 nm; series mostly up to 38.4 µM; activity change, negative = inhibition: at the top concentration", "how_it_was_run": "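Enzyme 2 nM final, 50 mM HEPES pH 7.0, 1 uM ZnSO4, 0.01% Tween20; cpds in DMSO, preincub w/ enzyme; + nitrocefin (50 uM stock); A485 at plateau; no-enzyme column as blank.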"}
{"compound": "C[N+](C)(C)CCOC(N)=O", "activity change, negative = inhibition": "1.45% (inactive)"}
{"compound": "C[N+](C)(C)CCCCCCCCCC[N+](C)(C)C", "activity change, negative = inhibition": "1.66% (inactive)"}
{"compound": "COc1ccc2c(c1OC)C(=O)O[C@@H]2[C@H]1c2c(cc3c(c2OC)OCO3)CCN1C", "activity change, negative = inhibition": "-8.43% (inactive)"}
{"compound": "COc1ccc([C@@H]2Sc3ccccc3N(CCN(C)C)C(=O)[C@@H]2OC(C)=O)cc1", "activity change, negative = inhibition": "5.34% (inactive)"}
{"compound": "CN(C)CCCN1c2ccccc2Sc2ccccc21", "activity change, negative = inhibition": "-1.45% (inactive)"}
{"compound": "CCn1ccnc1CC1COc2ccccc2O1", "note": "(configuration not stated)", "activity change, negative = inhibition": "-1.3% (inactive)"}
{"compound": "Nc1c2c(nc3ccccc13)CCCC2O", "note": "(configuration not stated)", "activity change, negative = inhibition": "-8.21% (inactive)"}
{"compound": "CNC1(C)C2CCC(C2)C1(C)C", "note": "(configuration not stated)", "activity change, negative = inhibition": "-0.541% (inactive)"}
{"compound": "CSc1ccc(C(=O)c2[nH]c(=O)[nH]c2C)cc1", "activity change, negative = inhibition": "15% (inactive)"}
{"compound": "NC(=O)c1cn(Cc2c(F)cccc2F)nn1", "activity change, negative = inhibition": "-1.71% (inactive)"}
{"compound": "CCN1CCC[C@H]1CNC(=O)c1c(O)c(Cl)cc(Cl)c1OC", "activity change, negative = inhibition": "-10.3% (inactive)"}
{"compound": "CNCCC(Oc1ccccc1OC)c1ccccc1", "note": "(configuration not stated)", "activity change, negative = inhibition": "-6.49% (inactive)"}
{"compound": "CN(C)CC/C=C1\\c2ccccc2COc2ccccc21", "activity change, negative = inhibition": "2.79% (inactive)"}
{"compound": "Nc1ncn([C@@H]2O[C@H](CO)[C@@H](O)[C@H]2O)c(=O)n1", "activity change, negative = inhibition": "0.198% (inactive)"}
{"compound": "OCCN1CCN(CC/C=C2/c3ccccc3Sc3ccc(C(F)(F)F)cc32)CC1", "activity change, negative = inhibition": "-13.3% (inactive)"}
{"compound": "NC(=O)c1ncn([C@@H]2O[C@H](CO)[C@@H](O)[C@H]2O)c1O", "activity change, negative = inhibition": "-9.2% (inactive)"}
{"compound": "COCCc1ccc(OCC(O)CNC(C)C)cc1", "note": "(configuration not stated)", "activity change, negative = inhibition": "1.32% (inactive)"}
{"compound": "CC(N=C(NC#N)Nc1ccncc1)C(C)(C)C", "note": "(configuration not stated)", "activity change, negative = inhibition": "-2.27% (inactive)"}
{"compound": "Cc1cc(C)c(/C=C2\\C(=O)Nc3ccccc32)[nH]1", "activity change, negative = inhibition": "-8.22% (inactive)"}
{"compound": "CN(C)C(=O)Oc1cccc([N+](C)(C)C)c1", "activity change, negative = inhibition": "7.28% (inactive)"}
{"compound": "COCC(=O)O[C@]1(CCN(C)CCCc2nc3ccccc3[nH]2)CCc2cc(F)ccc2[C@@H]1C(C)C", "activity change, negative = inhibition": "-9.16% (inactive)"}
{"compound": "CC(=O)Oc1cc(C(C)C)c(OCCN(C)C)cc1C", "activity change, negative = inhibition": "-3.89% (inactive)"}
{"compound": "C(=C\\c1ccccc1)/CN1CCN(C(c2ccccc2)c2ccccc2)CC1", "activity change, negative = inhibition": "-1.7% (inactive)"}
{"compound": "CC(=O)[C@]1(O)Cc2c(O)c3c(c(O)c2[C@@H](O[C@H]2C[C@H](N)[C@H](O)[C@H](C)O2)C1)C(=O)c1ccccc1C3=O", "activity change, negative = inhibition": "13.6% (inactive)"}
{"compound": "CC(C)COCC(CN(Cc1ccccc1)c1ccccc1)N1CCCC1", "note": "(configuration not stated)", "activity change, negative = inhibition": "-6.98% (inactive)"}
{"compound": "C[C@]12C=CC(=O)C=C1CC[C@H]1[C@@H]3C[C@@H](O)[C@](O)(C(=O)CO)[C@@]3(C)C[C@H](O)[C@@]12F", "activity change, negative = inhibition": "-1.78% (inactive)"}
{"compound": "CCCN(CCC)C(=O)C(CCC(=O)O)NC(=O)c1ccccc1", "note": "(configuration not stated)", "activity change, negative = inhibition": "-0.495% (inactive)"}
{"compound": "CCN(CC)CCNC(=O)c1cc(S(C)(=O)=O)ccc1OC", "activity change, negative = inhibition": "24.1% (inactive)"}
{"compound": "NC(N)=NC(=O)Cc1c(Cl)cccc1Cl", "activity change, negative = inhibition": "6.76% (inactive)"}
{"compound": "CCN(CC)CCCN(c1ccccc1)C1Cc2ccccc2C1", "activity change, negative = inhibition": "0.499% (inactive)"}
{"compound": "O=C(CCNNC(=O)c1ccncc1)NCc1ccccc1", "activity change, negative = inhibition": "0.563% (inactive)"}
{"compound": "O=C(O)CN(CCOCCOCCN(CC(=O)O)CC(=O)O)CC(=O)O", "activity change, negative = inhibition": "-1.48% (inactive)"}
{"compound": "CN1C[C@H](C(=O)N[C@]2(C)O[C@@]3(O)[C@@H]4CCCN4C(=O)[C@H](Cc4ccccc4)N3C2=O)C[C@@H]2c3cccc4[nH]cc(c34)C[C@H]21", "activity change, negative = inhibition": "11% (inactive)"}
{"compound": "C[N+](C)(C)CCOC(=O)CCC(=O)OCC[N+](C)(C)C", "activity change, negative = inhibition": "3.02% (inactive)"}
{"compound": "COC(=O)[C@H]1[C@H]2C[C@@H]3c4[nH]c5cc(OC)ccc5c4CCN3C[C@H]2C[C@@H](OC(=O)c2cc(OC)c(OC)c(OC)c2)[C@@H]1OC", "activity change, negative = inhibition": "-4.16% (inactive)"}
{"compound": "Cc1scc2c1N(C(=O)CN1CCN(C)CC1)c1ccccc1NC2=O", "activity change, negative = inhibition": "15.5% (inactive)"}
{"target": "Glutathione peroxidase 1 (Homo sapiens) (UniProt P07203)", "sequence (P07203 whole entry, looked up)": "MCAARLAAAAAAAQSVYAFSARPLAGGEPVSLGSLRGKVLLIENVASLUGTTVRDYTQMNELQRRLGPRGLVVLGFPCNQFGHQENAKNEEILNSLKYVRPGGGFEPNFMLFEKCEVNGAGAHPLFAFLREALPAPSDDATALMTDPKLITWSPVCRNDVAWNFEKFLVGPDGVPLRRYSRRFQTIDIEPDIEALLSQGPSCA", "experiment": "Primary qHTS Assay for Inhibitors of Recombinant Selenoprotein Glutathione Peroxidase 1 (GPX1) (AID 1845191); note: nearly all actives have a fitted effect of over 65% in size", "details": "recombinant GPX1, GR-coupled NADPH fluorescence, 15 min; series mostly up to 48.8 µM; activity, negative = inhibition: at the top concentration", "how_it_was_run": "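10 nM GPX1 + cpd, 30 min RT; start w/ 1 mM GSH, 0.5 mM cumene hydroperoxide, 0.5 mM NADPH, 100 nM GR, 0.01% BSA; buffer 50 mM Tris-HCl pH 7.5, 2 mM EDTA, 150 mM NaCl; Fl 340/450, 0 & 15 min.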"}
{"compound": "C[N+](C)(C)CCOC(N)=O", "Potency": "inactive"}
{"compound": "C[N+](C)(C)CCCCCCCCCC[N+](C)(C)C", "Potency": "inactive"}
{"compound": "COc1ccc2c(c1OC)C(=O)O[C@@H]2[C@H]1c2c(cc3c(c2OC)OCO3)CCN1C", "Potency": "inactive"}
{"compound": "COc1ccc([C@@H]2Sc3ccccc3N(CCN(C)C)C(=O)[C@@H]2OC(C)=O)cc1", "Potency": "inactive"}
{"compound": "CN(C)CCCN1c2ccccc2Sc2ccccc21", "Potency": "inactive"}
{"compound": "CCn1ccnc1CC1COc2ccccc2O1", "note": "(configuration not stated)", "outcome": "inactive"}
{"compound": "Nc1c2c(nc3ccccc13)CCCC2O", "note": "(configuration not stated)", "activity, negative = inhibition": "-21.8% (inactive)"}
{"compound": "CNC1(C)C2CCC(C2)C1(C)C", "note": "(configuration not stated)", "Potency": "inactive"}
{"compound": "CSc1ccc(C(=O)c2[nH]c(=O)[nH]c2C)cc1", "Potency": "inactive"}
{"compound": "NC(=O)c1cn(Cc2c(F)cccc2F)nn1", "Potency": "inactive"}
{"compound": "CCN1CCC[C@H]1CNC(=O)c1c(O)c(Cl)cc(Cl)c1OC", "activity, negative = inhibition": "-2.35% (inactive)"}
{"compound": "CNCCC(Oc1ccccc1OC)c1ccccc1", "note": "(configuration not stated)", "activity, negative = inhibition": "-14.2% (inactive)"}
{"compound": "CN(C)CC/C=C1\\c2ccccc2COc2ccccc21", "Potency": "inactive"}
{"compound": "Nc1ncn([C@@H]2O[C@H](CO)[C@@H](O)[C@H]2O)c(=O)n1", "Potency": "inactive"}
{"compound": "OCCN1CCN(CC/C=C2/c3ccccc3Sc3ccc(C(F)(F)F)cc32)CC1", "outcome": "inactive"}
{"compound": "NC(=O)c1ncn([C@@H]2O[C@H](CO)[C@@H](O)[C@H]2O)c1O", "Potency": "inactive"}
{"compound": "COCCc1ccc(OCC(O)CNC(C)C)cc1", "note": "(configuration not stated)", "Potency": "inactive"}
{"compound": "CC(N=C(NC#N)Nc1ccncc1)C(C)(C)C", "note": "(configuration not stated)", "Potency": "inactive"}
{"compound": "Cc1cc(C)c(/C=C2\\C(=O)Nc3ccccc32)[nH]1", "Potency": "inactive"}
{"compound": "CN(C)C(=O)Oc1cccc([N+](C)(C)C)c1", "Potency": "inactive"}
{"compound": "COCC(=O)O[C@]1(CCN(C)CCCc2nc3ccccc3[nH]2)CCc2cc(F)ccc2[C@@H]1C(C)C", "activity, negative = inhibition": "-21.3% (inactive)"}
{"compound": "CC(=O)Oc1cc(C(C)C)c(OCCN(C)C)cc1C", "outcome": "inactive"}
{"compound": "C(=C\\c1ccccc1)/CN1CCN(C(c2ccccc2)c2ccccc2)CC1", "Potency": "inactive"}
{"compound": "CC(=O)[C@]1(O)Cc2c(O)c3c(c(O)c2[C@@H](O[C@H]2C[C@H](N)[C@H](O)[C@H](C)O2)C1)C(=O)c1ccccc1C3=O", "Potency": "inactive"}
{"compound": "CC(C)COCC(CN(Cc1ccccc1)c1ccccc1)N1CCCC1", "note": "(configuration not stated)", "Potency": "inactive"}
{"compound": "C[C@]12C=CC(=O)C=C1CC[C@H]1[C@@H]3C[C@@H](O)[C@](O)(C(=O)CO)[C@@]3(C)C[C@H](O)[C@@]12F", "Potency": "inactive"}
{"compound": "CCCN(CCC)C(=O)C(CCC(=O)O)NC(=O)c1ccccc1", "note": "(configuration not stated)", "Potency": "inactive"}
{"compound": "CCN(CC)CCNC(=O)c1cc(S(C)(=O)=O)ccc1OC", "Potency": "inactive"}
{"compound": "NC(N)=NC(=O)Cc1c(Cl)cccc1Cl", "Potency": "inactive"}
{"compound": "CCN(CC)CCCN(c1ccccc1)C1Cc2ccccc2C1", "Potency": "inactive"}
{"compound": "O=C(CCNNC(=O)c1ccncc1)NCc1ccccc1", "outcome": "inactive"}
{"compound": "O=C(O)CN(CCOCCOCCN(CC(=O)O)CC(=O)O)CC(=O)O", "activity, negative = inhibition": "-13.3% (inactive)"}
{"compound": "CN1C[C@H](C(=O)N[C@]2(C)O[C@@]3(O)[C@@H]4CCCN4C(=O)[C@H](Cc4ccccc4)N3C2=O)C[C@@H]2c3cccc4[nH]cc(c34)C[C@H]21", "Potency": "inactive"}
{"compound": "C[N+](C)(C)CCOC(=O)CCC(=O)OCC[N+](C)(C)C", "Potency": "inactive"}
{"compound": "COC(=O)[C@H]1[C@H]2C[C@@H]3c4[nH]c5cc(OC)ccc5c4CCN3C[C@H]2C[C@@H](OC(=O)c2cc(OC)c(OC)c(OC)c2)[C@@H]1OC", "Potency": "inactive"}
{"compound": "Cc1scc2c1N(C(=O)CN1CCN(C)CC1)c1ccccc1NC2=O", "activity, negative = inhibition": "-18.8% (inactive)"}
